# Assay results from the supplement of paper PMC7156485.
# Several values for one entry are separate records, joined by “and”; a condition that tells them apart may be missing. Identical values can stand only once. ± gives the standard deviation of the averaged measurements.
# Test system: HCC1569
# Experiment: cell number relative to DMSO (% of DMSO); higher = more cells (less growth inhibition / toxicity)
# Conditions: concentration: 10 µM; 24 h
# Outline: (§1)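 H1.0 nuclear intensity or cell number is expressed as percent of the plate control, with the median of replicates taken. HCC1569 and TDF cells were treated with compounds at 10 µM for 24 h at 37 °C, in triplicate, then fixed and immunostained for H1.0 with DAPI as a nuclear stain. HCC1569 values were smoothed to correct for positional effects.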
# 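Note: TDF denotes transformed human dermal fibroblasts of mesenchymal origin.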
row,Structure (SMILES),cell number
1,COc1nccc(-c2c(-c3ccc(F)cc3)ncn2C2CCNCC2)n1,93.7
2,O=C(Cc1ccc(Cl)c(Cl)c1)OCCN1CCCC1.O=C(O)C(=O)O [AC 915 oxalate],101
3,"CCC(CO)Nc1nc(NCc2ccc(-c3ccccn3)cc2)c2ncn(C(C)C)c2n1 [CR8, (S)-Isomer]",52.6
4,O=C(Nc1ccccc1)c1cc([N+](=O)[O-])ccc1Cl,98.3
5,Cc1onc(-c2ccccc2)c1C(=O)NC1C(=O)N2C1SC(C)(C)C2C(=O)[O-] (stereo unspecified) [Oxacillin],99.8
6,COc1ccc(-c2cc(=O)c3c(O)cc(O)cc3o2)cc1O [Diosmetine],93.5

# Test system: TDF
# Experiment: as above
# Conditions: concentration: 10 µM; 24 h
# Outline: as §1
row,Structure (SMILES),cell number
1,Cc1ccc(S(=O)(=O)C=CC#N)cc1,103 and 100
2,Cc1c(O)cc2c(c1C)OC(C)(CCCC(C)CCCC(C)CCCC(C)C)CC2 [D-γ-Tocopherol],98.7
3,CC(C)(C)NCC(O)COc1nsnc1N1CCOCC1.O=C(O)C=CC(=O)O [(S)-Timolol maleate],105
4,O=NN(CCCl)C(=O)NC1CCCCC1 [Lomustine],85
5,OCC1OC(n2cnc3c(NC4CCCC4)ncnc32)C(O)C1O (stereo unspecified) [N6-Cyclopentyladenosine],104
6,CC(=O)OCC(=O)C1(O)CCC2C3CCC4=CC(=O)CCC4(C)C3C(O)CC21C (stereo unspecified) [Hydrocortisone 21-acetate],104
7,COc1cc2ncnc(N3CCN(C(=O)Nc4ccc(Oc5ccccc5)cc4)CC3)c2cc1OC [PDGF Receptor Tyrosine Kinase Inhibitor III],62.2
8,CCOC(=O)C(C)(C)Oc1ccc(Cl)cc1 [Clofibrate],99.8 ± 6.2
9,"CN(C)C(=O)N=NC(=O)N(C)C [N,N,N',N'-Tetramethylazodicarboxamide]",103
10,Cc1nc(-c2ccccc2)c(-c2ccncc2)o1,116
11,CN1CCC(=C2c3ccccc3C=Cc3ccccc32)CC1.Cl [Cyproheptadine hydrochloride],97.3
12,Cc1cncc2cccc(S(=O)(=O)N3CCCN(C(=O)CN)CC3C)c12.Cl.Cl.O (stereo unspecified) [Rho Kinase Inhibitor IV],42.8
13,CNC(=O)c1cc2c(cn1)[nH]c1ccccc12 [N-Methyl-beta-carboline-3-carboxamide],111
14,CC(C)N(CCC(=O)c1ccc2ccccc2c1)Cc1ccccc1.Cl,92.5
15,O=C(Nc1ccc([N+](=O)[O-])cc1Cl)c1cc(Cl)ccc1O [Niclosamide],78.1
16,CC=C(C)C(=O)OC1CC(C)=CC(=O)C2(C)CCC(O)(C(C)C)C12 (stereo unspecified) [Lapidin],102
17,OCC1OC(OC2OC=CC3C(O)C4OC4(CO)C23)C(O)C(O)C1O (stereo unspecified) [Catalpol],106
18,CC(N)(Cc1ccc(O)cc1)C(=O)O [L-alpha-Methyl-p-tyrosine],111
19,CCCCCCCCCCCCCCCC(O)C(CO)NC(=O)CCCCCCC (stereo unspecified) [C8 Dihydroceramide],104
20,CCCN(CCc1ccccc1)C1CCc2c(O)cccc2C1 (stereo unspecified) [2-(N-Phenethyl-N-propyl)amino-5-hydroxytetralin],96.6

row,Structure (SMILES),cell number
1,O=C1NC(=O)c2c1c1c3ccccc3[nH]c1c1[nH]c3cc(Br)ccc3c21 [Cdk4 Inhibitor],63.5
2,"O=[N+]([O-])c1ccc(S(=O)(=O)NCc2ccccc2)c([N+](=O)[O-])c1 [N-Benzyl-2,4-dinitrobenzenesulfonamide]",58.4
3,COc1ccc(-c2cc(=S)ss2)cc1 [Anethole-trithione],92.7
4,CCCCCCCCCCCCC(=O)N1CCCCC1CNC(=O)C(N)CCCCN.Cl.Cl (stereo unspecified),109
5,COc1ccc(N2C(=O)CSC2c2cccc(Br)c2)c(OC)c1 (stereo unspecified),10.8
6,"CCCCCC=CCC(O)C=CC=CC=CC(O)CCCC(=O)O [5(S),12(S)-DIHETE all trans]",106
7,COc1ccc(CC[C@H]2CCC[C@@H](CCc3ccc(OC)cc3)N2C[C@@H](O)CO)cc1.Cl,103
8,O=c1c(O)c(-c2ccccc2)oc2cc(O)cc(O)c12 [Galangine],91.3
9,COc1cc2c(c(OC)c1OC)-c1ccc(OC)c(=O)cc1C(NC=O)CC2 (stereo unspecified) [N-Formyl-Deacetylcolchicine],92.9
10,"Cl.Cl.Cl.NCCC1CCCC(CCN)N1 (stereo unspecified) [MDL 26,630 trihydrochloride]",105
11,Cc1c[nH]c(C=C2C(=O)Nc3ccccc32)c1CCC(=O)O,102
12,COC(C(=O)C(O)C(C)O)C1Cc2cc3cc(OC4CC(OC5CC(O)C(O)C(C)O5)C(O)C(C)O4)c(C)c(O)c3c(O)c2C(=O)C1OC1CC(OC2CC(OC3CC(C)(O)C(O)C(C)O3)C(O)C(C)O2)C(O)C(C)O1 (stereo unspecified) [Plicamycin],36
13,"S=c1ccss1 [1,2-Dithiole-3-thione]",103
14,CCOC(=O)OC(C)OC1=C(C(=O)Nc2ccccn2)N(C)S(=O)(=O)c2ccccc21 (stereo unspecified) [Ampiroxicam],94.9
15,COc1nccc(-c2c(-c3ccc(F)cc3)ncn2C2CCNCC2)n1,104
16,O=C(Cc1ccc(Cl)c(Cl)c1)OCCN1CCCC1.O=C(O)C(=O)O [AC 915 oxalate],105
17,"CCC(CO)Nc1nc(NCc2ccc(-c3ccccn3)cc2)c2ncn(C(C)C)c2n1 [CR8, (S)-Isomer]",23.5
18,O=C(Nc1ccccc1)c1cc([N+](=O)[O-])ccc1Cl,90.5
19,Cc1onc(-c2ccccc2)c1C(=O)NC1C(=O)N2C1SC(C)(C)C2C(=O)[O-] (stereo unspecified) [Oxacillin],105
20,COc1ccc(-c2cc(=O)c3c(O)cc(O)cc3o2)cc1O [Diosmetine],101
